MLLE-PAM2 inh: inhibitors of PABP1 MLLE–PAM2 peptide binding, primary screen, biochemical, fluorescence polarization, FITC-PAM2, GST-MLLE. inhibition, % at 20 µM. Polyadenylate-binding protein 1 (Homo sapiens), P11940. actives 0.36% (n = 360,000). AID 588489, 2011; in the data active means inhibition above about 35%, passing the limit was not always enough;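 further: plate controls were DMSO wells with GST-MLLE for no effect and wells lacking GST-MLLE protein for full effect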
PHOSPHO1 block: PubChem AID 1565; recombinant PHOSPHO1, absorbance phosphatase assay; actives 1.1% (n = 290,000); Phosphoethanolamine/phosphocholine phosphatase (Homo sapiens), Q8TCT1; inhibition, % at 13.3 µM; in the data active means inhibition above about 60%
eIF4H inh: human eIF4H binding inhibitors, primary screen, translation initiation inhibitor project, biochemical, uHTS, fluorescence polarization; eIF4H fluorescence polarization binding assay; inhibition, % at 35 µM; actives 0.94% (n = 290,000);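 further: calls also rest on retests at 20 µM and on dose response follow-up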
PABP FP inh: PABP poly(A) RNA binding inhibitors, primary screen, biochemical, fluorescence polarization, uHTS | inhibition, % at 35 µM | AID 2014, 2009 | Polyadenylate-binding protein 1 (Homo sapiens), P11940 | actives 1% (n = 290,000);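 further: calls also rest on retests at 20 µM and on dose response follow-up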
CRFBP-R2 block: antagonists of CRF-BP/CRF-R2 complex, primary screen, cell-based, HEK293, calcium dye fluorescence, uHTS; CRF-induced calcium fluorescence; inhibition, % at 11.8 µM; actives 0.59% (n = 350,000); AID 588475, 2011;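 active means inhibition of the ligand-induced calcium signal above about 50% at the single tested concentration, limit read from the data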
An asterisk follows results filed as active; ? = inconclusive; . = no result given; + = active, no number. Most compounds without a hit are left out; they make up all but 2.6% or so of the library. Unless noted, how the calls were made is not given here.

SMILES | MLLE-PAM2 inh | PHOSPHO1 block | eIF4H inh | PABP FP inh | CRFBP-R2 block
COc1ccc(-c2csc3ncnc(Oc4cccc5ccc(C)nc45)c23)cc1 | -8 | -14 | -13 | -15 | 27
Cc1cccc(NC(=O)c2ccc(Cn3cc(C(F)(F)F)ccc3=O)cc2)c1 | 0 | 65* | -3 | 8 | -42
Nc1c(C(=O)Nc2ccc(Br)cc2)sc2nc(-c3ccco3)ccc12 | -9 | 45 | 81* | 50* | -13
Cc1cc(NC(=O)Cn2nc(C(=O)O)c3ccccc3c2=O)ccc1Br | 9 | 35 | -5 | 12 | -1
Cc1csc2c(=O)sc(NC(=O)c3ccco3)nc12 | 32 | 3 | 0 | 5 | -12
COC(=O)\C(C(C)=O)=C(/C=C/C=C/N(C)C)N(C)C | 22 | 15 | ? | ? | 9
Cc1ccc(NC(=O)c2cc(-c3ccco3)nc3ccccc23)cc1S(=O)(=O)N1CCOCC1 | -5 | 4 | 66* | 1.2* | -6
CCOC(=O)C1=C(O)/C(=C/c2ccc(-c3ccccc3C(=O)O)o2)SC1=Nc1ccc(OC)cc1 | -75 | -26 | 78* | 82* | -6
CC(C)Cc1ccc(-c2cc3nc(NCC4CC4)ccn3n2)cc1 | -4 | . | . | . | .
Cc1c(C(=O)C(=O)NCCc2ccc(S(N)(=O)=O)cc2)c2ccccc2n1C | -6 | 0 | 93* | + | 15
COc1cccc(-c2cc3nc(NCc4ccc(C)cc4C)n(C)c(=O)c3s2)c1 | 0 | . | . | . | .
CN=c1scc(-c2cccs2)n1/N=C/c1ccc(O)c(O)c1O | 18 | 16 | . | . | -65
Cc1cc(NC(=O)CS(=O)(=O)c2cn(Cc3cccc(C(F)(F)F)c3)c3ccccc23)no1 | 3 | . | . | . | .
Cc1cnc(CNc2nc3cc(-c4ccccc4C)sc3c(=O)n2C)cn1 | 4 | . | . | . | .
O=C(COc1ccc(Cl)cc1Cl)Nc1ccc(Cl)cn1 | 3 | -18 | 4 | -2 | -29
C=CCCCCCCCCc1nc(=S)[nH][nH]1 | -2 | 60* | 10 | 1 | 11
CCc1c(N)nc(N)nc1Nc1ccccc1C | -5 | . | . | . | 3
O=C(Nc1ccccc1)c1nsnc1C(=O)Nc1ccccc1 | 3 | 20 | 5 | 0 | 3
CC1=C(C(=O)Nc2ccccc2)C(c2ccc(C)o2)n2c(s/c(=C\c3ccco3)c2=O)=N1 (stereo not drawn) | -76 | -62 | 84* | 101* | -7
CCOC(=O)c1cc(C)sc1NC(=O)CCC(=O)O | -8 | 5 | -2 | 4 | 59*
Cc1cccc(-n2nnnc2SCC(=O)c2cc(C)n(CC3CCCO3)c2C)c1 (stereo not drawn) | -98 | 93* | 53* | 55* | 22
O=C1CCCCN1CCC(=O)N1CCCC(N2CCN(c3ccccc3)CC2)C1 (stereo not drawn) | 7 | 75* | . | . | -11
CCCOC(=O)Nc1nc2ccccc2o1 | 11 | 3 | 72* | 52* | -11
C[C@H](CO)N1C[C@H](C)[C@@H](CN(C)C(=O)Nc2cc(F)ccc2F)Oc2ncc(-c3cccc(F)c3)cc2C1=O | -20 | . | . | . | 6
O=C(CSc1nc2ccccc2o1)c1cc2ccccc2oc1=O | 38* | -8 | 22 | -2 | -15
SMILES | MLLE-PAM2 inh | PHOSPHO1 block | eIF4H inh | PABP FP inh | CRFBP-R2 block
CN1CC(O)(C(O)C(O)C(O)CO)SC1=S (stereo not drawn) | 15 | . | . | . | -5
O=C(OCc1cc(=O)n2cc(Br)ccc2n1)C1COc2ccccc2O1 (stereo not drawn) | 1 | 24 | 1 | 7 | 14
O=C(CSc1nc2ccccc2n1CC(=O)NCc1ccccc1)NCc1ccco1 | -6 | 69* | 9 | 3 | -12
CC[C@]12c3[nH]c4ccc(Cl)cc4c3CCN1C(=O)[C@@H](CC(=O)NCCc1ccccn1)C[C@@H]2C(=O)N1CCN(C(=O)c2ccco2)CC1 | 0 | . | . | . | -2
O=C(Nc1ccc(Oc2cccnc2)nc1)c1ccc(C(F)(F)F)cc1 | 7 | 19 | -2 | 12 | 55*
COc1cccc(CNc2nc(-c3cccnc3)nc3ccccc23)c1 | -1 | -23 | 4 | -1 | 96*

Source: PubChem
